D1 agonist = activates the human D1 dopamine receptor; P21728; 360,000 compounds, 1% hits; activation, % at 2 µM; HEK293 T-REx D1 cells, calcium flux, agonist mode; AID 504660; in the data active means activation above about 30%
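Agonism was scored from calcium flux recorded over 180 s (1 read/s) after pintool compound addition, following a 10-cycle baseline. Cells were inducible force-coupled HEK293 TREx D1, plated overnight at 30 C and loaded with no-wash calcium dye.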
D3 antag = blocks the human D3 dopamine receptor. P35462. D3R cells, DiscoveRx beta-arrestin luminescence, antagonist mode; active compounds read low. max response, negative = inhibition, %. 360,000 compounds, 2.5% hits; in the data active means max response below about -50%; inconclusive means no clear call, values can overlap the other calls
Target sequence (P35462 whole entry, looked up): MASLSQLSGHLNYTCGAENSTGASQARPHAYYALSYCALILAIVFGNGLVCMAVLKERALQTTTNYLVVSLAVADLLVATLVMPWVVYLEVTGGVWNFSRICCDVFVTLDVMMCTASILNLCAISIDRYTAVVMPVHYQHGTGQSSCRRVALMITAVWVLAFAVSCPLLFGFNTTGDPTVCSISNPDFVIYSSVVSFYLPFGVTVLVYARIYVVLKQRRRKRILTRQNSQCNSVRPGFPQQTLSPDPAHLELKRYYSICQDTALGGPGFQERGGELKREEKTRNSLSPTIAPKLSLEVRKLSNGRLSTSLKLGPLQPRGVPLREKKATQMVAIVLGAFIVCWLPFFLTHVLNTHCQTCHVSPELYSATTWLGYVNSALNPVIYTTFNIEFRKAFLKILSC
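Cells expressing the human receptor were seeded at 1500 cells/well, incubated overnight at 37 degrees C in 5% CO2, then exposed to library compounds with dopamine controls for 90 minutes at 37 degrees C before luminescent detection.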
D1 PAM = potentiators of human D1 dopamine receptor; 360,000 compounds, 0.036% hits; HEK293 TREx D1 cells, calcium flux, dopamine EC20 potentiation; P21728; potentiation, % at 10 µM; in the data active means potentiation above about 30%
D1 antagonist = human D1 dopamine receptor antagonism; P21728; HEK293 TREx D1 cells, calcium flux, dopamine EC80; active compounds read low; activity change, negative = inhibition, % at 10 µM; 360,000 compounds, 3.2% hits; in the data active means activity change below about -30%
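Kinetic fluorescence of a calcium dye serves as the read-out. D1-expressing Hek293 Trex cells, induced overnight at 30 C, are exposed to compound for 180 s before an EC80 dopamine addition, then read 180 s further.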
D3 ag = D3 dopamine receptor (human) agonism; max activation, %; P35462; D3R DiscoveRx beta-arrestin cells, luminescence, 90 min; 410,000 compounds, 0.58% hits; in the data active means max activation above about 30%
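Agonist mode: compounds and dopamine controls were applied to plated cells for 90 min at 37 degrees C after an overnight attachment at 1500 cells/well. Luminescent read-out followed 30 - 60 minutes at room temperature with DiscoveRx detection reagent.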
Each line names hits and unclear results; the compound was inactive in the other large screens. An excerpt weighted towards active compounds, which were near 6% of everything screened.

O=C(Nc1ccncc1)c1cn(-c2ccccc2)nc1-c1cccs1	D1 antagonist -49.3
CCN(CC)c1ccc(/C=c2\sc3nnc(-c4ccccc4Cl)n3c2=O)cc1	D1 agonist 59.0
CCCCOc1cccc(C(=O)N(Cc2ccc(Br)o2)C2CCS(=O)(=O)C2)c1 (configuration not stated)	none (no result: D3 antag)
COc1cc(/C=N/N=C2/C(=O)Nc3ccccc32)cc(OC)c1O	D3 antag -84
Cc1ccc(NC(=O)CCn2nc(-c3ccccc3)c3ccccc3c2=O)c(C)c1	none (no result: D3 antag)
O=C(OCc1ccccc1)c1cccc(-c2nnc(-c3ccccc3)o2)c1	D3 ag 38
N#Cc1cc2nc(O)c(O)nc2cc1[N+](=O)[O-]	D3 antag inconclusive
CCCCN(CC)C(=O)Cn1nc(C)c2c(C)n(-c3ccccc3)nc2c1=O	none (no result: D3 antag)
N#C/C(=C\c1ccc(-c2ccccc2C(=O)O)o1)c1nc2ccccc2[nH]1	D1 agonist 38
O=C(NCCc1ccccc1Cl)c1sc2ncccc2c1-n1cccc1	none (no result: D3 antag)
N#CC(=C1C=CC(=NO)C(Cl)=C1)c1ccccc1	D3 antag -82 (no result: D1 agonist, D1 PAM, D1 antagonist)
COc1ccc(-c2ncc(CN3CCC(CO)(Cc4cccc(OC)c4)CC3)cn2)cc1	D1 agonist 39
Cn1cc(Br)c(-c2cccc(NC(=O)CCC(=O)O)c2)n1	D1 antagonist -37
CCCCc1cc(=O)oc2cc(C)cc(O)c12	D1 antagonist -35
Cc1nc(-c2ccc(NC(=O)C(C)(C)C)cc2)c(-c2ccccc2)o1	none
COc1ccccc1N1CCN(C(=O)c2ccc(CN3CCOCC3)cc2)CC1	none
COc1cc(C(=O)N/N=C/c2cc([N+](=O)[O-])cs2)cc(OC)c1OC	D3 antag -50
CC(OC(=O)CC1CCCC1)C(=O)Nc1ccc(Cl)cn1 (configuration not stated)	D3 antag -54
CCc1ccccc1NC(=O)CSc1ncc2c(n1)-c1cc(Cl)ccc1N(Cc1ccccc1)S2(=O)=O	D1 antagonist -50 (no result: D3 antag)
CCCCC(=O)Nc1cccc(C(C)O)c1 (configuration not stated)	none (no result: D3 antag, D3 ag)
Fc1ccc(CNC2CCN(Cc3ccccc3)CC2)cc1	none
Cc1ccc(C(=O)/C=C/Nc2ccc(S(=O)(=O)Nc3cc(C)nc(C)n3)cc2)cc1	D1 antagonist -56.6
COC(CNC(=O)c1ccc(N2CCCC2=O)cc1)OC	D3 antag -51
COc1ccc2cc(C(=O)NCc3ccc4c(c3)CCN4C(=O)c3ccc(F)cc3)[nH]c2c1	none (no result: D3 antag)
CC(=O)N1CC(C)Sc2ccc(S(=O)(=O)NCCc3ccccc3)cc21 (configuration not stated)	none
Cc1ccc(C)c(Nc2nnc(-c3ccc(C)c(S(=O)(=O)NCC4CCCO4)c3)c3ccccc23)c1 (configuration not stated)	D1 antagonist -39 (no result: D3 antag)
CC(=O)c1ccc(S(=O)(=O)N2CCC(NC(=O)Nc3cccc(F)c3)CC2)cc1	D1 antagonist -34
COc1ccc(C(=S)N2CCN(C)CC2)cc1	D3 antag -74
O=C(Cn1sc2ccccc2c1=O)Nc1ccc(Br)cc1	none (no result: D1 agonist, D1 PAM, D1 antagonist)
Nc1nonc1-n1nnc(C(=O)N/N=C/c2ccoc2)c1CSc1ccc(Cl)cc1	D1 antagonist -39.7
CCOc1ccc(NC(=O)CCc2nnc3n(C)c(=O)c4sccc4n23)cc1	none (no result: D3 antag)
CCOCCc1nn2c(=O)cc(COC(=O)c3ccc(NC(=O)c4cccs4)cc3)nc2s1	none (no result: D3 antag)
O=C(NCCCn1ccnc1)C(=O)NCC1OCCN1S(=O)(=O)c1ccc(Cl)cc1 (configuration not stated)	none
CCN(CC)c1ccc(/C=c2/sc3nnc(-c4ccccc4C)n3c2=O)cc1	D1 agonist 31.2
COc1ccc(CNC(=O)Cn2c(SCC(=O)Nc3ccc(OC)cc3)nc3ccccc32)cc1	none (no result: D3 antag)
COc1ccc(CC(=O)NCC(c2ccc(Cl)cc2)N2CCOCC2)cc1 (configuration not stated)	D1 antagonist -43 (no result: D3 antag)
C[C@@H](NCCCn1ccc(NC(=O)OCc2ccccc2)nc1=O)c1cccc2ccccc12	none (no result: D1 agonist, D1 PAM, D1 antagonist)
